AMA1 RON2 block = qHTS for Inhibitors of AMA1-RON; Towards Development of Antimalarial Drug Lead: Primary Screen; AID 720542, 2013; AlphaScreen AMA1-biotinylated RON2 peptide binding; Potency, µM (titrated, usually from 58.2 µM), for inactives: at the top dose activity change, negative = inhibition, hits mostly inhibitors; actives 0.2% (n = 360,000);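 note: 0% = vehicle wells and -100% = peptide control; nearly all actives have a fitted effect of over 45% in size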
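AMA1 (3D7) with his tag at 25 nM final met compounds first, then biotinylated RON2 peptide at 25 nM; detection used donor plus acceptor beads, 10 µg/mL apiece, read by AlphaScreen after 30 min at room temperature.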
AmpC inh no detg = qHTS Inhibitors of AmpC Beta-Lactamase (assay without detergent). P00811. AmpC nitrocefin hydrolysis, absorbance 480 nm, 0.0001% Triton. Potency, µM (highest dose often 57.1 µM), without a hit: at the highest dose activity change, negative = inhibition, usual class: inhibitors. actives 0.52% (n = 330,000). AID 485341, 2010;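 note: plate controls were no compound for no effect and no enzyme for full effect; nearly all actives have a fitted effect of over 20% in size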
Target sequence (P00811 whole entry, looked up): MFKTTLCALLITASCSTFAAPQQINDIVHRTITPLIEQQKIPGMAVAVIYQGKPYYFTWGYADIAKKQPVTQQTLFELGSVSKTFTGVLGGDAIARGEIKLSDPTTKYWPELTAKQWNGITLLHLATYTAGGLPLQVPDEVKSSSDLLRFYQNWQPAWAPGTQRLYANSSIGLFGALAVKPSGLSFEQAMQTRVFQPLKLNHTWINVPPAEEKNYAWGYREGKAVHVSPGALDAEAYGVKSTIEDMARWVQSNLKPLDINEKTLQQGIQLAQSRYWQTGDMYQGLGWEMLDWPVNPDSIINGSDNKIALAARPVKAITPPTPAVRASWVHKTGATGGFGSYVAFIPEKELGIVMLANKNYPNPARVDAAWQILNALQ
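20 mM phosphate pH 7.0 + 0.01% (detergent screen) or 0.0001% Triton X-100; 5.3 nM AmpC reagent; cpd preinc 15 min RT; nitrocefin (800 uM stock) to start; A480 q20 s × 4 min; Activity was normalised to no-enzyme and no-compound control wells.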
AmpC detergent = qHTS Inhibitors of AmpC Beta-Lactamase (assay with detergent). actives 0.041% (n = 370,000). AmpC hydrolysis of nitrocefin, absorbance 480 nm, 0.01% Triton. Potency, µM (top dose mostly 114 µM), inactives show top-dose activity change, negative = inhibition, hits mostly inhibitors. AID 485294, 2010. P00811;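 note: 0% = no-compound wells and -100% = no-enzyme wells; nearly all actives have a fitted effect of over 25% in size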
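20 mM phosphate pH 7.0 + 0.01% (detergent screen) or 0.0001% Triton X-100; 5.3 nM AmpC reagent; cpd preinc 15 min RT; nitrocefin (800 uM stock) to start; A480 q20 s × 4 min; Activity was normalised to no-enzyme and no-compound control wells.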
Sm TGR inh = qHTS Assay for the Inhibitors of Schistosoma Mansoni Peroxiredoxins; AID 485364, 2010; actives 3% (n = 360,000); purified TGR, DTNB reduction, TNB absorbance 405 nm; Schistosoma mansoni thioredoxin glutathione reductase (TGR), Q962Y6; Potency, µM (titrated, usually from 114 µM), inactives show top-dose activity change, negative = inhibition, actives largely listed as inhibitors; note: nearly all actives have a fitted effect of over 60% in size
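First, TGR (20 nM dispensed) and NADPH were mixed with compound. Second, a 15 min room-temperature incubation followed. Third, further NADPH and then DTNB were added to start the reaction. Finally, TNB absorbance was monitored kinetically.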
FMDV inh = High Throughput Screening for Foot and Mouth Disease Virus Antivirals. AID 1159524, 2015. Potency, µM (top dose mostly 57.9 µM), for the others: at the highest dose activity change, negative = inhibition, hits mostly inhibitors. FMDV antiviral cell-based qHTS. actives 1.2% (n = 410,000); calls by dose curve; tested in HEK293T cells; note: read-out not given here; nearly all actives have a fitted effect of over 45% in size
The depositor's hits bear a star. Only some compounds are listed: those with a hit (about 4.1% of all), similar ones and a draw of the others. Unless noted, calls come from the whole dose curve; as a rule, active = well fitted curve in the direction sought with a large enough effect; inconclusive = small, poorly fitted or top-dose-only effect, or another doubt; inactive = no such curve, though single readings can be large; an effect the other way counts as inactive or inconclusive. Unless noted, % is set by controls: 0 for no effect and ±100 for the full control effect; potency is the fitted concentration of half-maximal effect.

For COc1cccc(Cn2nnc(C(=O)NCc3ccc4c(c3)OCO4)c2N)c1 the results were AMA1 RON2 block 11.1%, AmpC inh no detg 35.5µM*, AmpC detergent 1.0%, Sm TGR inh 1.5% and FMDV inh -27.0%.
`CCn1nc(C)c(CN2CCC3(CCC(CNC(=O)c4ccccc4)O3)CC2)c1C` (centres undefined) gave FMDV inh -11.4%.
`CC(Oc1ccccc1)C(=O)Nc1ccc(C(=O)OCc2cc(=O)n3nc(C(C)C)sc3n2)cc1` (centres undefined) gave AmpC detergent 6.0%, Sm TGR inh -0.4% and FMDV inh 15.1%.
Cc1nn2c(=O)cc(COC(=O)c3ccccc3NC(=O)C(C)Oc3ccccc3)nc2s1 (centres undefined) was read as AmpC detergent 8.0%, Sm TGR inh 3.9% and FMDV inh 0.0%.
CC(C)[C@H]1CN=C2N(C[C@H](C)NC(=O)CCC3CCCCC3)[C@H](Cc3ccc(O)cc3)CN21 was read as AMA1 RON2 block -5.0%, AmpC inh no detg 24.5%, AmpC detergent 4.9%, Sm TGR inh 20µM* and FMDV inh -18.9%.
CC(C)(C)c1cc(CSC(=S)NC2CCS(=O)(=O)C2)c(Br)c(C(C)(C)C)c1 (centres undefined) was read as AMA1 RON2 block 35.8%, AmpC inh no detg -22.7%, AmpC detergent inconclusive, Sm TGR inh -1.9% and FMDV inh 15.8µM*.
`O=C(Nc1ccccc1F)c1ccc2c(Cl)c3c(nc2c1)CCC3` gave AmpC detergent -5.8%, Sm TGR inh 2.5% and FMDV inh 10µM*.
For C/C=C(\C)C(=O)NCCN1C2=NC[C@@H](Cc3ccccc3)N2C[C@H]1Cc1ccc(O)cc1 the results were AMA1 RON2 block -6.3%, AmpC inh no detg -1.3%, AmpC detergent 6.2%, Sm TGR inh -0.5% and FMDV inh 6.2%.
Cc1cc(C)nc(N(C#N)CN2C(=O)c3ccccc3S2(=O)=O)n1 was read as AMA1 RON2 block 9.0%, AmpC inh no detg -21.3%, AmpC detergent inconclusive, Sm TGR inh -13.0% and FMDV inh 39.8µM*.
`COc1ccc(/C=N/NC(=O)c2ccccc2O)cc1Cn1cc([N+](=O)[O-])cn1` gave AMA1 RON2 block 57.0%, AmpC inh no detg 6.31µM*, AmpC detergent -5.2%, Sm TGR inh 1.5% and FMDV inh -11.5%.
Screening Cc1ccc(S(=O)(=O)NNC(=S)NC(=O)c2ccc([N+](=O)[O-])cc2)cc1 returned AMA1 RON2 block 13.3%, AmpC inh no detg -27.1%, AmpC detergent -16.3%, Sm TGR inh 7.94µM* and FMDV inh -6.5%.
COc1cc(=O)n2c(c1C(=O)NC(C)c1ccco1)CCN(Cc1ccc3nsnc3c1)CC2 (centres undefined) was read as FMDV inh -0.3%.
For Cc1ccc(Cl)cc1NC(=O)Nc1cn(CC(C)C)c(=O)c2ccccc12 the results were AmpC detergent 4.9%, Sm TGR inh 2.5% and FMDV inh -8.0%.
Screening CC(C)Cn1c(N)c(C(=O)COC(=O)c2ccc3c(c2)OCCO3)c(=O)n(C)c1=O returned AMA1 RON2 block -4.5%, AmpC inh no detg 74.1%, AmpC detergent -4.7%, Sm TGR inh 3.0% and FMDV inh inconclusive.
Cc1cc(C(=O)OCC(=O)Nc2sc3c(c2C#N)CCC(C)C3)c2ccccc2n1 (centres undefined) was read as AMA1 RON2 block -8.4%, AmpC inh no detg 14.1µM*, AmpC detergent 2.3%, Sm TGR inh -10.5% and FMDV inh 4.8%.
COc1ccc2ccc(O)c(CN3CCN(S(=O)(=O)c4cccc(C(F)(F)F)c4)CC3)c2c1 was read as AMA1 RON2 block -24.1%, AmpC inh no detg -28.5%, AmpC detergent -9.9%, Sm TGR inh 2.51µM* and FMDV inh inconclusive.
`CCOP(=O)(Cc1ccc(C#N)o1)OCC` gave AMA1 RON2 block -5.8%, AmpC inh no detg -5.8%, AmpC detergent 0.1%, Sm TGR inh -21.0% and FMDV inh 2.2%.
Screening CC(C)C(=O)Nc1ccc(COc2ccccc2CN(Cc2ccccc2)C(=O)OC(C)(C)C)cc1 returned AMA1 RON2 block 16.3% and FMDV inh -15.3%.
CCc1cccc2c(C(=O)CCl)c[nH]c12 was read as AMA1 RON2 block 10.0%, AmpC inh no detg -16.6%, AmpC detergent -9.3%, Sm TGR inh 7.94µM* and FMDV inh 28.2µM*.
For O=C(c1ccco1)C(O)c1ccco1 (centres undefined) the results were AMA1 RON2 block -8.2%, AmpC inh no detg -20.2%, AmpC detergent -5.6%, Sm TGR inh 20µM* and FMDV inh -4.4%.
`CC(=O)Nc1ccc(NC2=Nc3ccccc3N3C2=Nc2c(c(C)nn2-c2ccccc2)C3c2ccccc2)cc1` (centres undefined) gave AMA1 RON2 block 13.8%, AmpC inh no detg -6.6%, AmpC detergent -1.3%, Sm TGR inh 15.6% and FMDV inh 10µM*.
Cc1ccccc1CN1CCc2nc(N3CCN(c4ccccn4)CC3)ncc2C1 was read as AmpC detergent 10.2%, Sm TGR inh 7.4% and FMDV inh inconclusive.
For CC1CCCCN1CC(=O)c1ccc2cc[nH]c2c1 (centres undefined) the results were AMA1 RON2 block -0.2%, AmpC inh no detg -47.3%, AmpC detergent -14.6%, Sm TGR inh 8.91µM* and FMDV inh 13.9%.
For Cc1cc(C)nc(NS(=O)(=O)c2ccc(NS(=O)(=O)c3ccccc3)cc2)n1 the results were AMA1 RON2 block 4.2%, AmpC inh no detg -24.2%, AmpC detergent -12.7% and Sm TGR inh 4.4%.
`CCOC(=O)c1ccc(NC(=O)CN2CCN(CCN=CC3=C(O)CC(C)(C)CC3=O)CC2)cc1` gave AMA1 RON2 block -0.7%, AmpC inh no detg -6.7%, AmpC detergent inconclusive, Sm TGR inh inconclusive and FMDV inh -5.4%.
Screening Cc1cccc(C)c1NC(=O)CCCSc1nnc(-c2ccc(Cl)cc2)n1-c1ccccc1 returned AMA1 RON2 block 0.2%, AmpC inh no detg 8.8%, AmpC detergent inconclusive, Sm TGR inh -7.1% and FMDV inh 14.1µM*.
CC[N+](C)(CC)CCCCOc1ccc2c(c1)C(=O)c1cc(OCCCC[N+](C)(CC)CC)ccc1-2 was read as AMA1 RON2 block -7.4%, AmpC inh no detg 17.3%, AmpC detergent -7.8%, Sm TGR inh 5.62µM* and FMDV inh -15.7%.
Screening O=C(c1cnsn1)N1CCOc2ccc(CN3CCOCC3)cc2C1 returned FMDV inh 17.6%.
For O=C(CN1C(=O)/C(=C\c2ccco2)SC1=S)Nc1ccc(O)cc1C(=O)O the results were AMA1 RON2 block -1.4%, AmpC inh no detg -25.1%, AmpC detergent 0.1%, Sm TGR inh 25.1µM* and FMDV inh -25.3%.

Screening results deposited in PubChem by National Center for Advancing Translational Sciences (NCATS).
